The source of these data is PubChem BioAssay (Tox21).

Inconclusive results are not listed. A call without a number means that no potency is given here. Unmarked numbers belong to inactive results. Activity calls are given as the source filed them. The call rests on the fitted dose curve; in most records, active means well fitted curve in the direction sought with a large enough effect in the repeat runs; inconclusive means weak or mixed curves; inactive means no such curve, though single readings can be large; an effect the other way counts as inactive or inconclusive.

A short description of the first assay: qHTS assay to identify small molecule agonists of the RXR signaling pathway - cell viability counter screen (AID 1159529). Further: nearly all actives have a fitted effect of over 50% in size. Further: potency means the concentration at half of the fitted maximal effect.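 On activity change, negative = cytotoxicity: HEK 293T cells carrying an RXR-alpha UAS beta-lactamase reporter.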 The note with it: RXR-alpha-bla HEK293T viability, CellTiter-Glo, 16 h; series mostly up to 76.8 µM. In a few lines:
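RXR-alpha-UAS-bla HEK 293T cells in medium with 2% charcoal-stripped FBS were preincubated 5 hr, then exposed to compounds for 16 hr at 37 C. Viability was read as CellTiter-Glo luminescence after 30 min at room temperature.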
Background: Quantitative high-throughput screening tests each substance at several concentrations.
With `CC(=O)c1cccc([N+](=O)[O-])c1`, the Potency result was “inactive”.

Regarding `O=C(NCCO[N+](=O)[O-])c1cccnc1`, the Potency result is “inactive”.

On to `CN1CCN(C(c2ccccc2)c2ccccc2)CC1`, for which the Potency result is “inactive”.

`O=C(O)CC(=O)C(=O)O`: the Potency result was “inactive”.

Consider `CC(CSC(=O)c1ccccc1)C(=O)N1C[C@@H](Sc2ccccc2)C[C@H]1C(=O)O` (stereo partly specified), for which the activity change, negative = cytotoxicity is -1.14% [at 15.8 µM].

On to `NCC(=O)CCC(=O)O`, for which the Potency entry is “inactive”.

In the case of `NCCCN1CCOCC1`, the Potency result is “inactive”.

Regarding `ClCCOCCOCCCl`, the Potency result is “inactive”.

On to `CC/C=C\CCOC(=O)CC`, for which the Potency result was “inactive”.

For the compound `COc1ccc(C(=O)c2ccc(OC)cc2O)c(O)c1`, the Potency entry is “inactive”.

For `C=CCOC(=O)CCC1CCCCC1`, the Potency result was “inactive”.

On to `COS(=O)(=O)C(F)(F)F`, for which the Potency result was “inactive”.

As to `O=C(O)CNCC(=O)O`, the activity change, negative = cytotoxicity was 3.65% [at 6.97 µM].

As to `CCCCO`, the Potency entry is “inactive”.

Regarding `CCCCc1nc2cccnc2n1Cc1ccc(-c2ccccc2-c2nnn[nH]2)cc1`, the Potency entry is “inactive”.

In the case of `O=C(O)c1nc(Cl)c(Cl)c(Cl)c1Cl`, the Potency entry is “inactive”.

As for `O=C(O)c1ccc(-n2nc(-c3ccccc3O)nc2-c2ccccc2O)cc1`, the Potency result was “inactive”.

As to `CCCCC(CC)COC(=O)CCCCCCCCC(=O)OCC(CC)CCCC` (stereo unspecified), the Potency entry is “inactive”.

With `CCC(C)(C)CC`, the Potency entry was “inactive”.

Turning to `Cc1nn(C)c(Oc2ccccc2)c1/C=N/OCc1ccc(C(=O)OC(C)(C)C)cc1`, the Potency result is “inactive”.

For the compound `CCCCC/C=C\C/C=C\CCCCCCCC(=O)NC(C)c1ccccc1` (stereo unspecified), the Potency entry was “inactive”.

On to `CCCCCCCCCCCCCCOS(=O)(=O)O`, for which the Potency is 21.9 µM (active).

With `CCOc1ccc(O)cc1`, the Potency result is “inactive”.

`O=C(O)C1(C(=O)O)CCC1.[NH2-].[NH2-].[Pt+2]`: the Potency entry is “inactive”.

For `C/C=C/C=C/CO`, the Potency result was “inactive”.

As to `CC(=O)c1ccc2c(c1)N(CCCN1CCC(CCO)CC1)c1ccccc1S2`, the Potency was 10.7 µM (active).

With `COc1ccnc(CS(=O)c2nc3ccc(OC(F)F)cc3[nH]2)c1OC` (stereo unspecified), the Potency entry is “inactive”.

Take `C1CCCNCCC1`: the Potency result was “inactive”.

On to `CCCC(=O)Nc1ccc(O)c(C(C)=O)c1`, for which the Potency entry was “inactive”.

As to `CCCCCCCCCOS(=O)(=O)O`, the Potency entry was “inactive”.

Consider `CN(C)C(=O)NC1(c2ccccc2)CCN(CC[C@@]2(c3ccc(F)c(F)c3)CN(C(=O)c3ccccc3)CCO2)CC1`, for which the Potency was 45.5 µM (active).

As to `Cc1cc(C(=O)O)ccc1[N+](=O)[O-]`, the Potency result is “inactive”.

For the compound `Cc1ccc(N=Nc2c(O)c(C(=O)O)cc3ccccc23)c(S(=O)(=O)O)c1`, the Potency entry is “inactive”.

Regarding `OC[C@H]1O[C@@H](OCCc2ccc(O)cc2)[C@H](O)[C@@H](O)[C@@H]1O`, the Potency result is “inactive”.

The next assay is described as follows: qHTS assay to identify small molecule antagonists of the retinoid acid receptor (RAR) signaling pathway - cell viability counter screen (AID 1159551). Further: nearly all actives have a fitted effect of over 35% in size. The note with it: C3RL4 cells viability, ATP luminescence (CellTiter-Glo), 6 h; series mostly up to 92.4 µM. In a few lines:
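C3RL4 RARE-luciferase cells, 1,000/well, incubated overnight, then dosed with compound plus 1 uM retinol (final). After 6 hr at 37 C, viability read by CellTiter-Glo ATP luminescence following 30 min at room temperature.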
As to `CC(=O)c1cccc([N+](=O)[O-])c1`, the Potency result is “inactive”.

As to `O=C(NCCO[N+](=O)[O-])c1cccnc1`, the Potency result was “inactive”.

Regarding `CN1CCN(C(c2ccccc2)c2ccccc2)CC1`, the Potency result is “inactive”.

As for `O=C(O)CC(=O)C(=O)O`, the Potency result is “inactive”.

As to `CC(CSC(=O)c1ccccc1)C(=O)N1C[C@@H](Sc2ccccc2)C[C@H]1C(=O)O` (stereo partly specified), the activity change, negative = cytotoxicity is -2.34% [at 19 µM].

`NCC(=O)CCC(=O)O`: the Potency result is “inactive”.

On to `NCCCN1CCOCC1`, for which the Potency result is “inactive”.

With `ClCCOCCOCCCl`, the Potency result is “inactive”.

`CC/C=C\CCOC(=O)CC`: the Potency entry was “inactive”.

Turning to `COc1ccc(C(=O)c2ccc(OC)cc2O)c(O)c1`, the Potency result is “inactive”.

For the compound `C=CCOC(=O)CCC1CCCCC1`, the Potency entry is “inactive”.

Regarding `COS(=O)(=O)C(F)(F)F`, the Potency entry is “inactive”.

In the case of `O=C(O)CNCC(=O)O`, the activity change, negative = cytotoxicity was -1.04% [at 8.39 µM].

Turning to `CCCCO`, the Potency entry was “inactive”.

Turning to `CCCCc1nc2cccnc2n1Cc1ccc(-c2ccccc2-c2nnn[nH]2)cc1`, the Potency result was “inactive”.

Turning to `O=C(O)c1nc(Cl)c(Cl)c(Cl)c1Cl`, the Potency entry was “inactive”.

As to `O=C(O)c1ccc(-n2nc(-c3ccccc3O)nc2-c2ccccc2O)cc1`, the Potency result is “inactive”.

Regarding `CCCCC(CC)COC(=O)CCCCCCCCC(=O)OCC(CC)CCCC` (stereo unspecified), the Potency entry is “inactive”.

Regarding `CCC(C)(C)CC`, the Potency entry was “inactive”.

On to `Cc1nn(C)c(Oc2ccccc2)c1/C=N/OCc1ccc(C(=O)OC(C)(C)C)cc1`, for which the Potency result is “inactive”.

For `CCCCC/C=C\C/C=C\CCCCCCCC(=O)NC(C)c1ccccc1` (stereo unspecified), the Potency entry is “inactive”.

Consider `CCCCCCCCCCCCCCOS(=O)(=O)O`, for which the Potency result was “inactive”.

Take `CCOc1ccc(O)cc1`: the Potency result was “inactive”.

Consider `O=C(O)C1(C(=O)O)CCC1.[NH2-].[NH2-].[Pt+2]`, for which the Potency entry is “inactive”.

On to `C/C=C/C=C/CO`, for which the Potency entry was “inactive”.

Regarding `CC(=O)c1ccc2c(c1)N(CCCN1CCC(CCO)CC1)c1ccccc1S2`, the Potency entry is “inactive”.

Regarding `COc1ccnc(CS(=O)c2nc3ccc(OC(F)F)cc3[nH]2)c1OC` (stereo unspecified), the Potency result is “inactive”.

On to `C1CCCNCCC1`, for which the Potency result is “inactive”.

For the compound `CCCC(=O)Nc1ccc(O)c(C(C)=O)c1`, the Potency result is “inactive”.

In the case of `CCCCCCCCCOS(=O)(=O)O`, the Potency result was “inactive”.

In the case of `CN(C)C(=O)NC1(c2ccccc2)CCN(CC[C@@]2(c3ccc(F)c(F)c3)CN(C(=O)c3ccccc3)CCO2)CC1`, the Potency entry is “inactive”.

With `Cc1cc(C(=O)O)ccc1[N+](=O)[O-]`, the Potency entry is “inactive”.

With `Cc1ccc(N=Nc2c(O)c(C(=O)O)cc3ccccc23)c(S(=O)(=O)O)c1`, the Potency entry is “inactive”.

Consider `OC[C@H]1O[C@@H](OCCc2ccc(O)cc2)[C@H](O)[C@@H](O)[C@@H]1O`, for which the Potency entry was “inactive”.

A further assay is described as follows: qHTS assay to identify small molecule antagonists of the retinoic acid receptor (RAR) signaling pathway (AID 1159552; further: nearly all actives have a fitted effect of over 50% in size). The note with it: C3RL4 RARE luciferase reporter, retinol-stimulated, 6 h; series mostly up to 92.4 µM. The procedure, abridged:
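RARE-luc C3RL4 cells; cpds + 1 uM (final) retinol, 6 hr, 37 C/5% CO2; luciferase reagent, 30 min RT, luminescence readout. Inhibitors of retinol-driven signal scored.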
For `O=C(O)CC(=O)C(=O)O`, the Potency entry was “inactive”.

For `COc1ccc(C(=O)c2ccc(OC)cc2O)c(O)c1`, the Potency entry was “inactive”.

As for `O=C(O)c1ccc(-n2nc(-c3ccccc3O)nc2-c2ccccc2O)cc1`, the Potency result is “inactive”.

On to `CCC(C)(C)CC`, for which the Potency entry is “inactive”.

For the compound `Cc1nn(C)c(Oc2ccccc2)c1/C=N/OCc1ccc(C(=O)OC(C)(C)C)cc1`, the Potency result was “inactive”.

For `CCCCC/C=C\C/C=C\CCCCCCCC(=O)NC(C)c1ccccc1` (stereo unspecified), the Potency result is “inactive”.

`CCOc1ccc(O)cc1`: the Potency entry is “inactive”.

As to `Cc1cc(C(=O)O)ccc1[N+](=O)[O-]`, the Potency entry was “inactive”.
